According to PubChem BioAssay AID2315 (National Center for Advancing Translational Sciences (NCATS), 2010):
About 27,000 (9.3%) of roughly 290,000 compounds were called active. This is one part of a sample in which actives are shown more often than they occur. Values without a mark were called inactive. Cut-off read from the data, not from the text of the source: active = inhibition mostly above about 28% (no sharp cut-off); inactive = mostly below about 43%. Where a SMILES comes first, the peptide text is derived from it.

assay: A qHTS for Small Molecule Inhibitors of Shiga Toxin; conditions: Vero cells, Shiga toxin protein synthesis inhibition reporter; at 38.7 µM, active compounds read high; note: 0% is about no effect

Row | SMILES | inhibition
1 | COc1ccccc1N1CCN(C(=O)c2cc(-c3ccc(Cl)c(Cl)c3)on2)CC1 | 0.847%
2 | O=C(CSc1ccc(/C=N/NC(=O)c2cccc(F)c2)o1)Nc1ccccc1 | 44.3% (active)
3 | Cc1c(C(=O)NCCN(C)C)oc2ccc(S(=O)(=O)N3CCCC3)cc12 | -2.78%
4 | Fc1ccc(CSc2nnc(-c3cc4c(s3)-c3ccccc3CC4)o2)cc1 | -15%
5 | Cc1ccc(C(=O)Oc2ccc(C(=S)N3CCOCC3)cc2)cc1 | 3.46%
6 | O=C(Nc1cccc(-c2nnc(-c3ccccc3)o2)c1)C1CCCO1 (stereo unspecified) | 85% (active)
7 | CCCOc1ccc(N/C=C/C(=O)C(C)(C)C)cc1 | 49% (active)
8 | COC(=O)CN1C(=O)[C@H]2[C@@H](/C=C/c3ccccc3)N3C(=O)CN(Cc4ccccc4)C(=O)[C@@]3(Cc3ccccc3)[C@H]2C1=O | -2.54%
9 | CCC(C(=O)NC1CCCC1)N(C(=O)Cn1nnc(-c2ccc(C)o2)n1)c1ccc(OC)c(OC)c1 (stereo unspecified) | -7.44%
10 | c1cnc(N2CCN(c3ccc4ccccc4n3)CC2)nc1 | 71.6% (active)
11 | COc1ccc(CN2CCCC(C(=O)N3CCCCC3)C2)cc1 (stereo unspecified) | -9.61%
12 | CCNC(=S)N(CCN(CC)CC)Cc1cc2cc3c(cc2[nH]c1=O)OCO3 | -7.63%
13 | COc1cc(C(=O)N[C@@H](C)C(=O)NCc2ccco2)cc(OC)c1OC | -3.33%
14 | CCNC(=O)N1CCCC(C(=O)c2ccc(-c3ccccc3)cc2)C1 (stereo unspecified) | 36.1% (active)
15 | Cc1cc(=O)oc2cc(OCC(=O)N3CCN(c4ccc(F)cc4)CC3)c(Cl)cc12 | -2.97%
16 | O=c1c2c(-c3ccccc3)ccnc2[nH]n1-c1ccccc1 | 38.7%
17 | Nc1c(Cl)cc(-c2csc(N3CCCC3c3nc4cc(Cl)c(Cl)cc4n3CCOCCO)n2)cc1Cl (stereo unspecified) | -18%
18 | COc1cc(NC(=O)C2CCN(c3cnccn3)CC2)cc(OC)c1 | -1.63%
19 | COC(=O)c1ccccc1NC(=O)CSc1nc2c(c(=O)[nH]1)CCC2 | -2.68%
20 | COCc1cc(=O)n2[nH]c(C)c(-c3ccccc3)c2n1 | 8.24%
21 | COc1ccc(OC)c(NC(=S)N2CCc3ccccc3C2)c1 | 46.8% (active)

Row | SMILES | inhibition
22 | C/C(N)=C(/C#N)C(=O)COC(=O)c1cc(-c2ccccc2)nc2ccc(Br)cc12 | -3.47%
23 | O=C(CNC(=O)c1ccc(F)cc1)c1ccccc1 | 90.2% (active)
24 | Brc1ccc(-c2nnc(-c3ccccc3)o2)o1 | 71.5% (active)
25 | Cc1ccc(/C=N/NC(=S)NC2CCCCC2)o1 | 72.6% (active)
26 | CCOC(=O)c1ccc(NC(=O)Cc2cccs2)cc1 | 49.2% (active)
27 | O=C(NNC(=O)c1ccccc1[N+](=O)[O-])Nc1ccccc1C(F)(F)F | -6.67%
28 | CC1=C(C(=O)NC2CC(C)(C)Cc3c2cnn3-c2ccc(C)cc2)OCCO1 (stereo unspecified) | -2.9%
29 | N#Cc1cc([N+](=O)[O-])ccc1NCC1CCCO1 (stereo unspecified) | -5.89%
30 | Cc1ccn(CCC(=O)N2c3ccccc3CC2C)n1 (stereo unspecified) | -3.39%
31 | CN(C)c1nc(Nc2ccc(Cl)c(Cl)c2)nc(N(C)C)n1 | -11.2%
32 | CC(=O)c1ccc(NC(=O)CCNS(=O)(=O)c2cc(Br)cnc2N)cc1 | -8.28%
33 | COc1ccccc1OCC(=O)OCn1c(SC)nnc(C)c1=O | 5.34%
34 | CCc1nc2nc(C)c(NS(=O)(=O)c3ccc4c(c3)CCCC4)c(=O)n2[nH]1 | -6.5%
35 | Cn1cncc1COC(=O)c1ccc(Cl)cc1 | 0.74%
36 | O=C(CN1CCN(c2ccccn2)CC1)NCc1cccs1 | -22.2%
37 | CCOC(=O)C1(Cc2ccccc2C)CCCN(S(C)(=O)=O)C1 (stereo unspecified) | -1.22%
38 | CCc1ccc(-c2cc(C)no2)cc1S(=O)(=O)NCCc1ccc(S(N)(=O)=O)cc1 | -11%
39 | Cc1ccc(OCCOCCOc2ccc(Br)cc2/C=N\NC(=O)c2ccncc2)cc1 | -5.78%
40 | O=C(NCC1CCC(C(=O)O)CC1)OCc1ccccc1 (stereo unspecified) | -15.3%
41 | CCSc1nnc(NC(=O)c2ccc(C)cc2)s1 | 71.3% (active)
42 | CCN(CC)C(=O)COc1coc(CN2CCN(Cc3ccccc3)CC2)cc1=O | -10.1%

Row | SMILES | inhibition
43 | NC(=O)c1ccc(Nc2ccc3c(c2)CCC3)c([N+](=O)[O-])c1 | 9.03%
44 | Cc1cc(NC(=O)CCC(=O)N(CC(=O)NC2CCCC2)c2ccc(F)cc2)no1 | 29.9%
45 | c1ccc(-n2ncc(-c3nn[nH]n3)n2)cc1 | -22.5%
46 | Cc1ccc(C2SCC(=O)N2c2ccccc2)cc1 (stereo unspecified) | 23.4%
47 | COc1ccccc1C(=O)Nc1ccc(OCc2nnc3c4ccccc4c(C)nn23)cc1 | 6.17%
48 | CC1CCN(CCCn2c(SCC(=O)NC3CCCC3)nc3ccccc3c2=O)CC1 | 17.3%
49 | O=C(Nc1ccccc1C(=O)Nc1ccncc1)c1ccc([N+](=O)[O-])cc1 | -5.25%
50 | CCOC(OCC)c1ccc(/C=C\c2nccc(N)n2)cc1 | 62.4% (active)
51 | CCOC(=O)c1c(-c2ccccc2)csc1NC(=S)NC(=O)c1ccccc1 | -2.96%
52 | O=C(c1c(F)cccc1Cl)N1CCN(c2ccccn2)CC1 | -18.5%
53 | C[C@H](NC(=O)c1nc[nH]c1C(=O)NCC(=O)OC(C)(C)C)C(=O)OCc1ccccc1 | -5.08%
54 | CCOCCCNC(=O)C(NC(=O)CNC(=O)c1ccccc1)c1ccc(OC)cc1 (stereo unspecified) | -6.33%
55 | CC[C@H](C)[C@H](NC(=O)[C@H](Cc1cnc[nH]1)NC(=O)[C@@H](N)CCC(=O)O)C(=O)N1CCC[C@H]1C(=O)N[C@@H](C)C(=O)O (H-EHIPA-OH) | -0.529%
56 | COc1ccc(-c2c(C#Cc3ccccc3)c3ccccc3n2C)cc1 | 43.7% (active)
57 | C=CCn1c(-c2sc(-c3ccccc3)nc2C)n[nH]c1=S | 24.9%
58 | CC(=O)c1ccc2c(c1)c1ccccc1n2CC(C)C | -9.15%
59 | Cc1ccc(CC2CC(=O)N(c3cc(C)ccc3C)C2=O)cc1 (stereo unspecified) | -11.4%
60 | O=C(CNC(=O)c1ccc(-c2ccccc2)cc1)OCc1ccc(Cl)cc1 | -7.89%
61 | O=C(CN1CCN(S(=O)(=O)c2ccc(F)cc2)CC1)NC1CC1 | -30.6%
